GDH-TPI counter-1 = inhibits GDH-TPI coupling enzymes, artifact for Mtb FBA screen. GDH-TPI coupled enzyme counterscreen, NADH absorbance. inhibition, % at 4.8 µM. 360,000 tested, 1.2% active. AID 588335; in the data active = inhibition above about 30%
BioA inh = BioA (M. tuberculosis) enzyme inhibition; purified M. tuberculosis BioA enzyme, plate reader; inhibition, % at 9.99 µM; 360,000 tested, 0.096% active; in the data active = inhibition above about 40%
Mtb FBA inh = inhibitors of M. tuberculosis fructose-bisphosphate aldolase; purified M. tuberculosis FBA, fluorescence read-out; inhibition, % at 1 µM; P9WQA3; 360,000 tested, 2.3% active
Target sequence (P9WQA3 whole entry, looked up): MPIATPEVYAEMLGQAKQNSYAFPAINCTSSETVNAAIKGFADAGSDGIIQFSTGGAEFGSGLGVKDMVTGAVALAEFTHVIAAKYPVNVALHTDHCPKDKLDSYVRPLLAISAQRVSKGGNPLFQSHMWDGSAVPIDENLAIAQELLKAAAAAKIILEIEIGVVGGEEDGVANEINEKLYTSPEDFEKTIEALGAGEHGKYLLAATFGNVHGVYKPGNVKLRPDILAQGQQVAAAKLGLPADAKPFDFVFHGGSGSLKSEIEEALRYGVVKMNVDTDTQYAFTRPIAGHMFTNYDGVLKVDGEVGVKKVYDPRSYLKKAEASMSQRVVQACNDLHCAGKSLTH
Vc quorum ag = inducers of Vibrio cholerae quorum light production without autoinducers. V. cholerae BH1578 lux reporter, luminescence, 6 h. activation, % at 18.7 µM. 350,000 tested, 0.16% active; in the data active = activation mostly above about 9.7%, no sharp cut-off
Mtb FBA inh conf = confirmation of M. tuberculosis fructose-bisphosphate aldolase inhibitors; shares compounds with Mtb FBA inh; purified M. tuberculosis FBA, fluorescence read-out; inhibition, % at 1 µM; 5,600 tested, 78% active; AID 651616
GDH-TPI counter-2 = inhibits GDH-TPI coupling enzymes, flagging Mtb FBA hits | shares compounds with Mtb FBA inh | 5,600 tested, 81% active | inhibition, % at 1 µM | GDH-TPI coupled enzyme counterscreen, fluorescence | AID 652141; in the data active = inhibition above about 10%
Hits are given with their value. In the library only some 3% were active in any assay of this set; here they are far more common. Rule as the data show it, unless noted: active = inhibition above about 27%; inactive = the rest.

Screening Cc1ccc(S(=O)(=O)N[C@@H]2CC[C@@H](CCn3cc(-c4ccccc4F)nn3)O[C@@H]2CO)cc1 returned BioA inh inactive.
CCCCc1cc(=O)oc2cc(C)cc(OCC(=O)Nc3ccccn3)c12 was read as GDH-TPI counter-1 inactive, BioA inh inactive, Mtb FBA inh 34, Vc quorum ag inactive, Mtb FBA inh conf inactive and GDH-TPI counter-2 inactive.
Screening CCCCNC(=O)CCC(=O)Nc1ccc2nc(N3CCCCC3)cc(C)c2c1 returned GDH-TPI counter-1 inactive, Mtb FBA inh 78, Vc quorum ag inactive, Mtb FBA inh conf active and GDH-TPI counter-2 145.
`CN(C)C(=O)[C@H]1[C@H](CO)[C@H]2Cn3c(ccc(C4=CCCC4)c3=O)[C@H]2N1C(=O)c1ccccc1F` gave BioA inh inactive.
Cc1ccc2nc(Cl)cc(=O)n2c1 was read as GDH-TPI counter-1 inactive, Mtb FBA inh 45, Vc quorum ag inactive, Mtb FBA inh conf 130 and GDH-TPI counter-2 88.
For O=C(O)c1cc(-c2ccccc2)nc2ccccc12 the results were GDH-TPI counter-1 inactive, BioA inh inactive, Mtb FBA inh inactive and Vc quorum ag inactive.
Screening CCc1ccc(NC(=O)c2cnc(N3CCN(c4ccccn4)CC3)c3ccccc23)cc1 returned GDH-TPI counter-1 inactive, Mtb FBA inh inactive and Vc quorum ag inactive.
Screening CC1CCC2C(C1)Nc1c(C(=O)O)cccc1C2(C)C (stereo unspecified) returned GDH-TPI counter-1 inactive, Mtb FBA inh 77, Vc quorum ag inactive, Mtb FBA inh conf inactive and GDH-TPI counter-2 11.
C[C@H](CO)N1C[C@H](C)[C@@H](CN(C)C(=O)CN(C)C)Oc2cc(C#Cc3cccnc3)ccc2S1(=O)=O was read as BioA inh inactive.
For O=C(O)C1CCN(C(=O)COc2ccc3c4c(c(=O)oc3c2)CCCC4)CC1 the results were GDH-TPI counter-1 inactive, BioA inh inactive, Mtb FBA inh 100, Vc quorum ag inactive, Mtb FBA inh conf 57 and GDH-TPI counter-2 48.
For COCCn1nnnc1CN(Cc1ccco1)Cc1cc2cc3c(cc2[nH]c1=O)OCO3 the results were GDH-TPI counter-1 inactive, BioA inh inactive, Mtb FBA inh 48, Vc quorum ag inactive, Mtb FBA inh conf active and GDH-TPI counter-2 active.
For COC(=O)C[C@H]1CC[C@@H]2[C@@H](COc3ccc(NC(=O)C4CCOCC4)cc3C(=O)N2C)O1 the results were BioA inh inactive.
O=C(Nc1ccc(S(=O)(=O)Nc2ncccn2)cc1)c1ccccc1NS(=O)(=O)c1ccc(F)cc1 was read as GDH-TPI counter-1 inactive, Mtb FBA inh 73, Vc quorum ag inactive, Mtb FBA inh conf inactive and GDH-TPI counter-2 inactive.
For Cc1noc(C)c1NC(=O)NCC[C@@H]1CC[C@@H](NC(=O)c2ccncc2)[C@H](CO)O1 the results were BioA inh inactive.
Screening COCCCNC(=O)CCC(=O)Nc1ccc2nc(N3CCOCC3)cc(C)c2c1 returned GDH-TPI counter-1 inactive, BioA inh inactive, Mtb FBA inh 88, Vc quorum ag inactive, Mtb FBA inh conf inactive and GDH-TPI counter-2 inactive.
For CCC(C)(C)n1nnnc1CN(Cc1ccco1)Cc1cc2cc3c(cc2[nH]c1=O)OCO3 the results were GDH-TPI counter-1 inactive, BioA inh inactive, Mtb FBA inh 35, Vc quorum ag inactive, Mtb FBA inh conf 90 and GDH-TPI counter-2 97.
For CC(C)c1cc(=O)oc2c3c4c(cc12)CCCN4CCC3 the results were GDH-TPI counter-1 inactive, BioA inh inactive, Mtb FBA inh 39.4, Vc quorum ag inactive, Mtb FBA inh conf 98.0 and GDH-TPI counter-2 86.5.
O=c1[nH]c(NCCO)c(N=Cc2ccccc2)c(=O)[nH]1 was read as GDH-TPI counter-1 inactive, BioA inh inactive, Mtb FBA inh 85.3, Vc quorum ag inactive, Mtb FBA inh conf 108.2 and GDH-TPI counter-2 94.1.
Screening CCC(=O)N(C)C[C@@H]1Oc2cc(-c3ccccc3F)ccc2S(=O)(=O)N([C@H](C)CO)C[C@H]1C returned BioA inh inactive.
`CSc1ncccc1C(=O)Nc1ccc(OC(F)(F)F)cc1` gave GDH-TPI counter-1 inactive, BioA inh inactive, Mtb FBA inh 44.4, Vc quorum ag inactive, Mtb FBA inh conf 33.0 and GDH-TPI counter-2 33.6.
CC1CN(Cc2c(O)ccc3c2oc(=O)c2ccccc23)CC(C)O1 (stereo unspecified) was read as GDH-TPI counter-1 inactive, BioA inh inactive, Mtb FBA inh inactive and Vc quorum ag inactive.
Screening COc1ccc(-c2c(C#Cc3ccsc3)c3ccccc3n2C)cc1 returned GDH-TPI counter-1 inactive, BioA inh inactive, Mtb FBA inh inactive and Vc quorum ag inactive.
For CCNC(=O)C[C@H]1CC[C@H](NC(=O)C2CC2)[C@H](CO)O1 the results were BioA inh inactive.
Screening COc1ccc(-c2cc(=O)[nH]c(=O)[nH]2)cc1 returned GDH-TPI counter-1 inactive, BioA inh inactive and Mtb FBA inh inactive.
CN1c2ccc(-c3ccccc3)cc2[C@@H]2[C@@H](CCN2C(=O)c2ccncc2)[C@H]1CO was read as BioA inh inactive.
COc1ccc(NC(=O)C(Sc2ccccc2)c2ccccc2)c(OC)c1 (stereo unspecified) was read as GDH-TPI counter-1 inactive, Mtb FBA inh 72, Vc quorum ag inactive, Mtb FBA inh conf 45 and GDH-TPI counter-2 33.
Screening COc1cccc(CN2CCN(Cc3cccc(Oc4ccccc4)c3)CC2)c1OC returned GDH-TPI counter-1 inactive, BioA inh inactive, Mtb FBA inh 37, Vc quorum ag inactive, Mtb FBA inh conf inactive and GDH-TPI counter-2 inactive.
For O=C(Nc1ccc2oc(-c3ccccc3Cl)nc2c1)c1ncn[nH]1 the results were GDH-TPI counter-1 inactive, BioA inh inactive, Mtb FBA inh inactive and Vc quorum ag inactive.
For CCCN(C)C[C@@H]1Oc2ncc(C#CCOC)cc2C(=O)N([C@H](C)CO)C[C@@H]1C the results were BioA inh inactive.
C/C(=N/Nc1ccc(C)cc1)C1(C)N(O)C(C)(C)C(c2ccco2)=[N+]1[O-] (stereo unspecified) was read as GDH-TPI counter-1 inactive, BioA inh inactive, Mtb FBA inh 33, Vc quorum ag inactive, Mtb FBA inh conf 74 and GDH-TPI counter-2 58.
Screening O=C(CC(F)(F)F)N1C[C@H]2[C@@H](c3ccccc31)[C@H](CO)N2C(=O)C1CC1 returned BioA inh inactive.
`CC(=O)Nc1ccc2nc(-c3ccncc3)[nH]c2c1` gave GDH-TPI counter-1 inactive, BioA inh inactive, Mtb FBA inh 32.2, Vc quorum ag inactive, Mtb FBA inh conf active and GDH-TPI counter-2 active.
COc1ccc(C2CC(=O)C3=C(C2)Nc2ccccc2N(C(=O)C2CC2)C3c2cccnc2)cc1OC (stereo unspecified) was read as GDH-TPI counter-1 inactive, BioA inh inactive, Mtb FBA inh inactive and Vc quorum ag inactive.
Screening CC(C)NC(=O)Nc1cccc2c1O[C@H](CN(C)Cc1ccc(C(=O)O)cc1)[C@H](C)CN([C@@H](C)CO)C2=O returned BioA inh inactive.

From PubChem
